GPR151 ag: activators of human GPR151, primary screen, cell-based, PathHunter beta-arrestin, luminescence; G-protein coupled receptor 151 (Homo sapiens), Q8TDV0; PathHunter beta-arrestin GPR151 cells; activation, % at 11.2 µM; 650,000 compounds, 1% hits; in the data active = activation above about 4.9%;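 also: 0% = median of compound wells and 100% = cells with positive control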
Target sequence (Q8TDV0 whole entry, looked up): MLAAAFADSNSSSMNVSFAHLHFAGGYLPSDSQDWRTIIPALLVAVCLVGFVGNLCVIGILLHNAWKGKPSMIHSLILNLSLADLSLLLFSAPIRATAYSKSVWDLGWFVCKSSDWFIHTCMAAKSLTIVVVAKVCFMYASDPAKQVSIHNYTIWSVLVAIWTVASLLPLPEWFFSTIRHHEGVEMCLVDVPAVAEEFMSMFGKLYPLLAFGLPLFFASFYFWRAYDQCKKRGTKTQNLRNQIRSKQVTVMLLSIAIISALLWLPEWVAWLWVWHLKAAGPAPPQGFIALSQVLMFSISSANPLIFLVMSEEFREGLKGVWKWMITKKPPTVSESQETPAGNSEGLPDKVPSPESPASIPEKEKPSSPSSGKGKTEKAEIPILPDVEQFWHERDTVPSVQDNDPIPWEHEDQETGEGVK
TEAD-YAP block: TEAD-YAP interaction inhibition, primary screen, TEAD-YAP interaction inhibitor project, luminescence, HEK-TIYL cells; 640,000 compounds, 1.4% hits; inhibition, % at 9.12 µM; AID 1259422, 2018; TEAD-Gal4/YAP UAS-luciferase luminescence; in the data active = inhibition above about 32%;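 also: 0% = median of test compound wells and 100% = reference inhibitor wells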
MITF primary: MITF inhibitors, primary screen, biochemical, AlphaScreen, human; Microphthalmia-associated transcription factor (Homo sapiens), O75030; AlphaScreen MITF homodimerization, bead proximity signal; inhibition, % at 2.6 µM; 650,000 compounds, 0.91% hits; AID 1259374, 2018; in the data active = inhibition above about 50%;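 also: 0% = vehicle wells with protein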
FBW7 activator: FBW7 E3 ligase activators, primary screen, biochemical, AlphaScreen, human; AID 1259310, 2017; normalized activity (activation), % at 26.1 µM; 650,000 compounds, 0.13% hits; AlphaScreen FBW7–phospho-cyclin E peptide binding, activator screen; in the data active = normalized activity above about 1.9%;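 also: purified mutant Fbw7 with reduced substrate affinity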
MITF inh conf: MITF inhibitors, retest of hits, confirmation, biochemical, AlphaScreen, triplicate. 4,700 compounds, 16% hits. inhibition, % at 2.6 µM. AlphaScreen MITF homodimerization, biotin/His-MITF beads. AID 1259372, 2018. shares compounds with MITF primary;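 active = inhibition above a cutoff derived from the DMSO control wells, cut at about 28% in these data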;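 also: 0% = MITF dimer wells with DMSO only; inhibitors lower the bead chemiluminescence by keeping MITF from dimerizing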
AlphaScreen DR: AlphaScreen optical interference compounds, dose response, counter-screen, biochemical, HTS | shares compounds with MITF primary | AlphaScreen optical interference counterscreen, cell-free | IC50, µM | 480 compounds, 6% hits | AID 1259373, 2018; call rule not given here
AlphaScreen intf2: AlphaScreen optical interference compounds, counter-screen for MITF inhibitor project, biochemical, triplicate | shares compounds with MITF primary | inhibition, % at 2.6 µM | LysRS AlphaScreen counterscreen, signal interference | AID 1259376, 2018 | 4,700 compounds, 7.6% hits;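 active = inhibition above a cutoff derived from the DMSO control wells, cut at about 30% in these data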
Active calls of the source: *. Hits are enriched below; roughly 3.5% of the tested compounds scored in any of these assays.

Results for c1ccc(CN2CCN(C3CCCCCC3)CC2)nc1 ?
GPR151 ag: -0.6; TEAD-YAP block: 3.9; MITF primary: 66.9*; FBW7 activator: 0.5; MITF inh conf: -9.2; AlphaScreen intf2: 14.6

How did O=C(c1ccc([N+](=O)[O-])cc1)N1CCSC1c1ccc(Br)cc1 (stereo not given) do in these assays?
GPR151 ag: -1.0; TEAD-YAP block: 0.1; MITF primary: 69.8*; FBW7 activator: 1.6; MITF inh conf: -12.7; AlphaScreen intf2: -2.7

Results for O=c1[nH]c(SCc2ccccc2)nc2c1C1(CCCCC1)Cc1ccccc1-2 ?
GPR151 ag: -1.7; TEAD-YAP block: 1.8; MITF primary: 16.7; FBW7 activator: -0.4

How did O=C1NC(=O)/C(=C\c2cccn2-c2ccc(C(=O)O)cc2)N1 do in these assays?
GPR151 ag: -0.8; TEAD-YAP block: 13.0; MITF primary: 66.1*; FBW7 activator: -0.1; MITF inh conf: 9.1; AlphaScreen intf2: -5.2

Results for CS(=O)(=O)N1CCN(Cc2ccccc2)CC1 ?
GPR151 ag: -0.8; TEAD-YAP block: -4.7; MITF primary: 3.6; FBW7 activator: -0.1

Results for COc1cccc(CN2CCN(C3CCCCC3OC)CC2)c1OC (stereo not given) ?
GPR151 ag: -0.2; TEAD-YAP block: 4.2; MITF primary: 74.0*; FBW7 activator: -0.2; MITF inh conf: 7.4; AlphaScreen intf2: 11.4

How did COc1ccccc1CN1CCN(C/C=C/c2ccccc2)CC1 do in these assays?
GPR151 ag: 0.5; TEAD-YAP block: -1.9; MITF primary: 68.8*; FBW7 activator: -0.1; MITF inh conf: 8.0; AlphaScreen intf2: 5.8

What do the screens show for `Nc1nc2ccc(OC(F)(F)F)cc2s1`?
GPR151 ag: -1.5; TEAD-YAP block: -18.0; MITF primary: -7.8; FBW7 activator: 0.0

How did COC(=O)c1cc(S(=O)(=O)NCCCN(C)Cc2ccccc2)c[nH]1 do in these assays?
GPR151 ag: 0.5; TEAD-YAP block: 3.0; MITF primary: 56.4*; FBW7 activator: 0.5; MITF inh conf: 13.3; AlphaScreen intf2: 4.8

How did CC(C)(C)NC(=O)C(=O)NNC(=O)c1ccc(Cl)c([N+](=O)[O-])c1 do in these assays?
GPR151 ag: -0.8; TEAD-YAP block: -9.6; MITF primary: -1.8; FBW7 activator: 0.2

Results for Cc1cc(OCCOCCN2CCNCC2)ccc1Cl ?
GPR151 ag: -1.7; TEAD-YAP block: -21.7; MITF primary: 68.3*; FBW7 activator: 0.6; MITF inh conf: 74.1*; AlphaScreen DR: >6.48; AlphaScreen intf2: 18.8

What do the screens show for `O=C(c1ccc(=O)oc1)N1CCc2ccccc21`?
GPR151 ag: -0.3; TEAD-YAP block: 3.5; MITF primary: 73.6*; FBW7 activator: -0.1; MITF inh conf: 76.0*; AlphaScreen DR: >7.53; AlphaScreen intf2: 10.9

What do the screens show for `Cc1cc(OCC(=O)Nc2ccc(-c3nc4cc(C(C)C)ccc4o3)cc2)cc(C)c1Cl`?
GPR151 ag: -1.3; TEAD-YAP block: 5.6; MITF primary: 19.6; FBW7 activator: 0.3

How did COCCCNC(=O)/C(C#N)=C/c1ccc(OCC(=O)O)c(OC)c1 do in these assays?
GPR151 ag: -0.3; TEAD-YAP block: 9.7; MITF primary: 61.7*; FBW7 activator: -0.3; MITF inh conf: 34.7*; AlphaScreen DR: >6.48; AlphaScreen intf2: -8.1

How did Cc1ccc(NC(=O)CNC(=O)Cn2cnc3sc4c(c3c2=O)CCCC4)c(Br)c1 do in these assays?
GPR151 ag: 0.2; TEAD-YAP block: -12.9; MITF primary: 7.0; FBW7 activator: -0.1

Results for Cn1c(SCC(=O)NC23CC4CC(CC(C4)C2)C3)nnc1-c1cccc([N+](=O)[O-])c1 ?
GPR151 ag: 1.4; TEAD-YAP block: 9.6; MITF primary: 6.4; FBW7 activator: 0.0

Results for CCN(CC)C(=O)CN1CCCC(c2ncncc2S(C)(=O)=O)C1 (stereo not given) ?
GPR151 ag: -0.1; TEAD-YAP block: -3.4; MITF primary: 63.5*; FBW7 activator: -0.1; MITF inh conf: 9.0; AlphaScreen intf2: 10.8

How did CCN1CCN(CCCOc2ccc(C)cc2Br)CC1 do in these assays?
GPR151 ag: -1.3; TEAD-YAP block: -0.2; MITF primary: 62.9*; FBW7 activator: -0.2; MITF inh conf: 13.9; AlphaScreen intf2: 10.8

What do the screens show for `CCOC(=O)C1CCN(c2ccc3nncn3n2)CC1`?
GPR151 ag: 0.9; TEAD-YAP block: 5.3; MITF primary: 2.3; FBW7 activator: 0.1

Results for Fc1ccccc1CN1CCN(C2CCCCC2)CC1 ?
GPR151 ag: 0.8; TEAD-YAP block: 1.1; MITF primary: 61.3*; FBW7 activator: -0.2; MITF inh conf: 8.1; AlphaScreen intf2: -0.8

What do the screens show for `COCCNc1ccc2ncc(-c3cccc(C(F)(F)F)c3)n2n1`?
GPR151 ag: 0.3; TEAD-YAP block: 5.0; MITF primary: 64.7*; FBW7 activator: 0.1; MITF inh conf: 6.4; AlphaScreen intf2: 15.3

Results for O=C(CCN1C(=O)C2CC=C(Cl)CC2C1=O)N1CCN(C(=O)CCN2C(=O)C3CC=C(Cl)CC3C2=O)CC1 (stereo not given) ?
GPR151 ag: -1.1; TEAD-YAP block: 1.5; MITF primary: 3.8; FBW7 activator: 0.1

How did COc1ccc(CN2CCN(C(=O)c3ccncc3)CC2)cc1OC do in these assays?
GPR151 ag: -0.3; TEAD-YAP block: 2.8; MITF primary: 69.5*; FBW7 activator: -0.2; MITF inh conf: -9.2; AlphaScreen intf2: -3.3

Results for COc1cc(-c2ccnc(N)n2)ccc1NC(=O)[C@H]1COc2ccccc2O1 ?
GPR151 ag: 1.1; TEAD-YAP block: 7.1; MITF primary: 65.6*; FBW7 activator: 2.5*; MITF inh conf: 51.6*; AlphaScreen DR: >6.48; AlphaScreen intf2: -3.1

Results for CCOc1ccc(OCCCN2CCN(C)CC2)cc1 ?
GPR151 ag: 1.6; TEAD-YAP block: -9.0; MITF primary: 79.3*; FBW7 activator: 0.0; MITF inh conf: -0.9; AlphaScreen intf2: 17.2

Results for CCCSc1nnc2c(n1)OC(c1ccc(F)cc1)Nc1ccccc1-2 (stereo not given) ?
GPR151 ag: -1.8; TEAD-YAP block: -80.2; MITF primary: -6.1; FBW7 activator: 0.1

Results for Cc1ccccc1-n1nc2c(c1NC(=O)c1ccc(Br)cc1)CSC2 ?
GPR151 ag: 0.5; TEAD-YAP block: 7.2; MITF primary: 7.2; FBW7 activator: 0.1

Bioassay records as filed in PubChem BioAssay.
